Screening results from PubChem.
HT1080-NT tox = qHTS for induction of synthetic lethality in tumor cells producing 2HG: qHTS for the HT-1080-NT fibrosarcoma cell line | actives 1.6% (n = 360,000) | Potency, µM (titrated, usually from 46.1 µM), inactives show at the top dose activity, negative = less viability, most hits filed as cytotoxic | HT-1080-NT fibrosarcoma viability, CellTiter-Glo ATP luminescence, 48 h;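 note: NT is the 2HG producing partner of a matched IDH1 knockdown line; potency is the fitted concentration of half-maximal effect; 0% = DMSO-treated cells and -100% = media-only wells without cells; nearly all actives have a fitted effect of over 55% in size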
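Fibrosarcoma NT cells, 750 per well in 5% FBS RPMI, were exposed to compound for 48 hours. Viability: CellTiter-Glo luminescence.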
ALOX12 inh = Primary qHTS assay for inhibitors of human arachidonate 12S-lipoxygenase (ALOX12): Round 2; actives 1.1% (n = 580,000); AID 1671190, 2021; purified 12hLO, xylenol orange hydroperoxide absorbance; Potency, µM (series often up to 108 µM), for inactives: at the top dose activity change, negative = inhibition, most hits filed as inhibitors; note: potency is the fitted concentration of half-maximal effect
Target sequence (P18054 whole entry, looked up): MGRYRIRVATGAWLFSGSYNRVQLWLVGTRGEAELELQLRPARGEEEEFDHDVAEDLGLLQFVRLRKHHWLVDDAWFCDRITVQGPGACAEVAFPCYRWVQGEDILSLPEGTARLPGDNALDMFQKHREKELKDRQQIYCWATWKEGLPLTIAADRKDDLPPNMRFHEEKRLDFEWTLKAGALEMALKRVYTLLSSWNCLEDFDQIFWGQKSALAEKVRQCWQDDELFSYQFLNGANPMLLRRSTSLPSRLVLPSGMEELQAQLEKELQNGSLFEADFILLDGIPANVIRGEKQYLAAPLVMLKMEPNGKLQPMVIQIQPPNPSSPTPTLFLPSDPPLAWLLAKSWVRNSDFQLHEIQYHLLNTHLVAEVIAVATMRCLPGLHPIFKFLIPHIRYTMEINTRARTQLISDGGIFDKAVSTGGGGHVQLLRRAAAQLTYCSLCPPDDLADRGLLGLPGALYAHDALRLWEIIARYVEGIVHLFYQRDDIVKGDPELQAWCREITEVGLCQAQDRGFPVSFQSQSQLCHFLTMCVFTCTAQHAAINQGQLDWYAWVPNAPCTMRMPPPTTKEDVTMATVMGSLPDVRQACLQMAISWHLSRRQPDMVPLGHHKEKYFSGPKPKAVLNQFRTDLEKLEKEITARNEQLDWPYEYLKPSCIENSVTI
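Hydroperoxide product was detected by ferrous iron/xylenol orange as the 573 to 405 nm absorbance ratio. Arachidonic acid at 40 uM (final) was turned over for 30 min at room temperature by 150 nM human 12hLO, pH 7.0 Hepes buffer, after 15 min compound preincubation.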
DT40 TDP1 CPT = qHTS for Inhibitors of human tyrosyl-DNA phosphodiesterase 1 (TDP1): qHTS in cells in presence of CPT | chicken DT40 Tdp1-/-;hTDP1 cells + 20 nM CPT, ATP luminescence, 48 h | Potency, µM (doses to about 46.2 µM), without a hit: at the highest dose activity change, negative = growth inhibition, usual class: inhibitors | actives 12% (n = 420,000) | AID 686979, 2013; note: potency is the fitted concentration of half-maximal effect; nearly all actives have a fitted effect of over 55% in size
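Cell growth measured by CellTiter-Glo luminescence after a minimum 48 h, 37 C compound exposure with 20 nM CPT in Tdp1-knockout DT40 cells stably expressing hTDP1, seeded 400/well; qHTS titration format.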
IL1B secr inh = qHTS for Inhibitors of Inflammasome Signaling: IL-1-beta AlphaLISA Primary Screen. THP-1 LPS/ATP IL-1B secretion, AlphaLISA, 16 h; active compounds read low. activity change, % at 57.5 µM. actives 4.7% (n = 360,000). AID 743279, 2014; in the data active = activity change below about -50%; inconclusive = mostly about -30% to -49%
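Secreted IL-1B measured by AlphaLISA bead assay after 16 h compound exposure of THP-1 cells; compounds (final up to 57.5 uM) added 1 h before LPS (250 ng/mL) and ATP (1.25 mM) stimulation; lower signal means less secretion.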
HT1080 IDH1KD tx = qHTS for induction of synthetic lethality in tumor cells producing 2HG: qHTS for the HT-1080-IDH1KD cell line. HT-1080 IDH1 knockdown viability, ATP luminescence, 48 h. Potency, µM (titrated, usually from 46.1 µM), inactives show at the highest dose activity, negative = toxicity, hits mostly cytotoxic. actives 2% (n = 360,000). AID 686971, 2013;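 note: potency is the fitted concentration of half-maximal effect; 0% = DMSO wells and -100% = cell-free medium wells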
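HT-1080-IDH1KD cells (IDH1 knocked down), 750/well in RPMI with 5% FBS, treated with compound 48 h at 37 degrees C. Viability by CellTiter-Glo luminescence, normalised to DMSO and no-cell wells; concentration-response curves classed.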
DT40 TDP1 no CPT = qHTS for Inhibitors of human tyrosyl-DNA phosphodiesterase 1 (TDP1): qHTS in cells in absence of CPT; Potency, µM (top dose mostly 46.2 µM), for the others: at the top dose activity change, negative = growth inhibition, hits mostly inhibitors; DT40 Tdp1-/- hTDP1 cells, no CPT, ATP luminescence, 48 h; AID 686978, 2013; actives 15% (n = 420,000); note: potency is the fitted concentration of half-maximal effect; nearly all actives have a fitted effect of over 55% in size
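Stably hTDP1-transfected Tdp1-null chicken DT40 cells were treated with library compounds minus camptothecin and grown for at least 48 hr at 37 °C, after which cellular ATP was quantified by luminescence.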
* hit, by the source's call; i = inactive; ? = inconclusive; . = no result shown; [ ] = remark or other dose. The entries come from a sample that favours hits as a whole. Unless noted, calls come from the whole dose curve; as a rule, active = well fitted curve in the direction sought with a large enough effect; inconclusive = small, poorly fitted or top-dose-only effect, or another doubt; inactive = no such curve, though single readings can be large; an effect the other way counts as inactive or inconclusive. Unless noted, % is set by controls: 0 for no effect and ±100 for the full control effect.

SMILES | HT1080-NT tox | ALOX12 inh | DT40 TDP1 CPT | IL1B secr inh | HT1080 IDH1KD tx | DT40 TDP1 no CPT
C[C@@H](NC(=O)c1ncn2c1c(=O)[nH]c1ccc(Br)cc12)c1ccccc1 | 12% | -42% | ? | -18 | 17% | 21µM*
O=C(CN1CCN(Cc2cccc(F)c2)CC1)Nc1ccccc1F | 7% | 0% | -3% | -14 | 3% | ?
O=C1NC(c2ccc3ccccc3c2)Nc2ccccc21 (stereo not drawn) | ? | 47% | 16µM* | 51 | ? | 6.5µM*
COc1ccccc1CNC(=O)c1ccc2nc(C)c(N(C)Cc3ccc(NC(C)=O)cc3)n2c1 | 19% | ? | 16µM* | -22 | 4% | 15µM*
Cn1nccc1C(=O)NC1CCCc2c1cnn2-c1cc(F)cc(F)c1 (stereo not drawn) | -1% | 0% | 15µM* | 0 | -4% | ?
O=C(CSc1nnc(CNc2ccc(F)cc2)n1CC1CCCO1)Nc1ccccc1 (stereo not drawn) | 0% | -12% | 21µM* | -12 | -3% | ?
COc1ccc(C(=O)OCCc2sc[n+](CC(=O)c3ccccc3)c2C)cc1 | -21% | ? | ? | -55* | -18% | ?
Cc1ccc(C2CC(=O)N3CN(Cc4ccccc4)CSC3=C2C#N)cc1 (stereo not drawn) | . | 5.6µM* | . | . | . | .
CC(=O)Nc1ccc2nc(-c3ccccn3)[nH]c2c1 | 4% | ? | -23% | -6 | -2% | 1%
COc1ccc(-n2nc3cc(C)c(N)cc3n2)cc1Cl | 4% | 8.9µM* | 5% | -10 | 0% | -8%
CCNC(=O)[C@@H]1C[C@H](n2cc(CN(C)C(=O)c3cccc(C)c3C)nn2)CN1 | . | 12% | . | . | . | .
COc1ccc(C2=NN(C(C#N)c3ccc(OC)c(OC)c3)C(c3ccccc3)C2)cc1 (stereo not drawn) | -25% | ? | ? | -22 | -15% | 21µM*
Cc1ccc(-c2nnc(SCC(=O)N3CCCCCC3)n2N)cc1 | . | -24% | . | . | . | .
Cc1cc2c(cc1C)CSC(c1ccccc1O)SC2 | ? | ? | ? | -15 | ? | ?
CN(C)c1ccc(-c2cc(-c3ccccc3)nc(-c3ccccc3)c2)cc1 | . | 10% | . | . | . | .
Cc1ccc(Cl)cc1N1CCN(CCNC(=O)Nc2ccccc2Cl)CC1 | . | -25% | 16µM* | . | . | 12µM*
Cc1[nH]c2ccccc2c1C1c2ccccc2C(=O)N1CC(N)=O (stereo not drawn) | . | -10% | . | . | . | .
C/C(=N\NC(=O)c1ccc(NS(=O)(=O)c2cccs2)cc1)c1ccc2c(c1)OCO2 | -6% | 0% | ? | -7 | -7% | ?
COC(=O)COc1ccc(-c2nn(C)c(=O)c3ccccc23)cc1 | 0% | -9%[57.4 µM] | -3% | 7 | 10% | -19%
COCCn1cnc2c1c(O)nc(=O)n2Cc1ccccc1 | . | -17% | . | . | . | .
CCn1cc(CNC(=O)c2cc(-c3ccccc3OC)nc3ccccc23)c(C)n1 | -10% | -14% | ? | -11 | -1% | 15µM*
CC(NC(=O)Cn1ncc2c3ccccc3n(Cc3ccc(F)cc3)c2c1=O)c1ccccc1 (stereo not drawn) | . | 1% | ? | . | . | 10µM*
O=C(O)CSc1nnc(CSc2nc3ccccc3s2)n1-c1ccccc1 | 14% | 0% | -11% | 0 | 11% | -10%
Cc1ccc2nc(-c3ccc(C)o3)c(Nc3ccc(F)cc3)n2c1 | 19% | . | 2% | . | 19% | ?
O=C(NCCCN1CCN(c2cccc(Cl)c2)CC1)Nc1ccccc1C(F)(F)F | . | -15% | 15µM* | . | . | ?
SMILES | HT1080-NT tox | ALOX12 inh | DT40 TDP1 CPT | IL1B secr inh | HT1080 IDH1KD tx | DT40 TDP1 no CPT
COc1ccc(C2C3=C(CCCC3=O)Nc3c(C#N)cnn32)c(OC)c1 (stereo not drawn) | . | -7% | . | . | . | .
O=C(CSc1nc(-c2ccco2)cc(C(F)(F)F)n1)N1CCN(c2cccc(Cl)c2)CC1 | -8% | 0% | ? | -21 | -13% | 23µM*
CSc1ncccc1C(=O)Nc1ccc(OC(F)(F)F)cc1 | 0% | i | ? | -22 | 1% | 15µM*
CC(C)C[C@H]1CNC(=O)C(=O)N1C[C@@H]1CCCN1C[C@H](Cc1ccc(O)cc1)N1C[C@H](Cc2ccccc2)N(CC2CCCCCC2)C(=O)C1=O | ? | ? | ? | -3 | ? | ?
COc1ccc(C2c3cc(OC)c(OC)cc3CCN2C(=O)c2ccccc2Br)cc1OC (stereo not drawn) | -18% | 4% | -11% | ? | 1% | ?
Oc1ccc2ccccc2c1CN1CCOCC1 | 14% | 7.1µM* | -13% | -15 | 12% | -22%
CCOC(=O)c1ccccc1NC(=O)COC(=O)CCC(=O)c1ccccc1 | 6% | 3% | 11% | 2 | 10% | 4%
CCOC(=O)c1c(NC(=O)C2c3ccccc3Oc3ccccc32)sc(C)c1CC | . | -13% | 12% | . | . | -6%
C/C(=N\NC(=O)c1cccc(C)c1)c1ccc(-c2ccccc2)cc1 | . | 22% | . | . | . | .
Cc1ccc2c(CSc3nc4ccccc4c(=O)n3CCCO)cc(=O)oc2c1C | ? | ? | ? | -4 | ? | 23µM*
Cn1c(=O)n(Cc2ccc(Br)cc2)c2ccccc21 | ? | -28% | ? | -108* | -5% | ?
COCCCN1CC2(CCN(C(=O)C(=O)c3cccn3C)CC2)CC1=O | . | 8% | . | . | . | .
Cc1cccc(C)c1NC(=O)C1(C)CSCC(=O)N1Cc1cccc(C(F)(F)F)c1 (stereo not drawn) | 8% | -9% | ? | -19 | 1% | 26µM*
CCCCC1(C)Nc2ccccc2-c2nc3ccccc3n21 (stereo not drawn) | -3% | 1% | 16µM* | -8 | -3% | ?
Cc1ccc(C2Nc3cccc4cccc(c34)N2)s1 | -8% | ? | ? | -8 | -13% | 18µM*
